In one test the target is Albumin (Bos taurus) (UniProt P02769). The test is described as follows: compounds binding labelled BSA control protein – biochemical, small-molecule microarray, Alexa647 label, 635/667 nm fluorescence, artefact control for SMM control protein annotation, profiling panel (AID 1118).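 Further: score merges 667 nm emission intensity and signal-to-noise per printed compound spot.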 To be noted: BSA-A647 binding, fluorescence 635 nm, higher = more signal.
The nature of test [1]: probe aXIP binding to arrayed compounds – biochemical, NeuroSMM set, 635/667 nm fluorescence, primary screen (AID 1119).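 Further: probe is the protein aXip251-270 applied at 1 µg/mL to compound-printed slides; binding of probe to printed compounds measured as 667 nm fluorescence plus signal to noise.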 The following applies: small-molecule microarray, higher = more signal, called active from +8 up or from −8 down.
Test [2] can be described thus: probe aNOTCH3 binding on compound microarray – biochemical, small-molecule microarray, 635/667 nm fluorescence, primary screen (AID 1120).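 Further: probe is a biotin-tagged antibody raised against NOTCH3 rather than NOTCH3 protein; score merges spot fluorescence near 667 nm with spot signal to noise.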 The following applies: higher = more signal.
The nature of test [3]: probe aNOTCH2 binding on compound microarray – biochemical, small-molecule microarray, 635/667 nm fluorescence, primary screen (AID 1121).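 Further: score merges feature fluorescence read at 667 nm with its signal to noise.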 To be noted: higher = more signal.
In test [4] the target is Carbonic anhydrase 2 (Homo sapiens) (UniProt P00918). The test is described as follows: compounds binding carbonic anhydrase 2 – biochemical, small-molecule microarray, Alexa647-labelled CAII, profiling panel (AID 1122). To be noted: CAII-A647 binding fluorescence, higher = more signal.
Test [5] can be described thus: COS7 lysate on small-molecule microarray, probe aHis, 635 nm (AID 1123).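 Further: z-score combines 667nm fluorescence intensity with signal-to-noise per printed compound spot.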 To be noted: COS7 cell lysate, fluorescence, higher = more signal.
A short description of test [6]: probe aLAP1 signal on lysate-treated microarray – cell lysate, small-molecule microarray, COS7 lysate, primary screen (AID 1124).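 Further: lysate comes from COS7 cells expressing LAP1 and is applied at 0.3 µg/mL; score merges spot fluorescence near 667 nm with signal-to-noise over triplicate slides.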 To be noted: probe aLAP1, fluorescence, higher = more signal.
The next test concerns Sam68 (KHDRBS1). The test is described as follows: compounds binding KHDRBS1 protein – biochemical, small-molecule microarray, 635 nm fluorescence, primary screen (AID 1125).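 Further: score merges 667 nm channel intensity with signal to noise over triplicate slides.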 To be noted: higher = more signal.
The subject of test [7] is Chordin-like protein 2 (CHRDL2). The test is described as follows: compounds binding chordin-like 2 – biochemical, small-molecule microarray, 635 nm fluorescence, primary screen (AID 1126).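 Further: printed compound slides probed with Chrdl2 protein at 4 µg/mL for 1 h at 4 C; score merges 667 nm emission intensity with signal to noise over three replicate slides.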 To be noted: fluorescence 635 nm, higher = more signal.
Test [8] has as its target Concanavalin-A (Canavalia ensiformis) (UniProt P02866). The test is described as follows: compounds binding concanavalin A lectin – biochemical, small-molecule microarray, Alexa647 label, 635 nm, artefact control for SMM control protein annotation, primary screen (AID 1127).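 Further: z combines 667 nm emission intensity with signal-to-noise across three replicate slides.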 To be noted: ConA-A647 binding fluorescence, higher = more signal.
Test [9] in a line: compounds binding Alexa647 anti-His antibody – biochemical, small-molecule microarray, 635 nm fluorescence, artefact control for SMM control protein annotation, primary screen (AID 1128).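 Further: score merges feature fluorescence with signal-to-noise for each printed compound spot.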 The following applies: higher = more signal.
Test [10] concerns Human papillomavirus type 1a E7 protein (residues 1-88). The test is described as follows: HPV1a E7 small-molecule binders, primary screen, biochemical, small-molecule microarray, residues 1-88, 635 nm (AID 1129). To be noted: small-molecule microarray binding, fluorescence 635 nm; higher = more signal.
Test [11] concerns the target Focal adhesion kinase 1 (Homo sapiens) (UniProt Q05397). The test is described as follows: PTK2 protein binding on printed compound slides – biochemical, small-molecule microarray, 635/667 nm fluorescence, BSA, DTT, primary screen (AID 1130).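 Further: composite of spot emission at 667 nm and signal to noise over triplicate slides.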 To be noted: 635 nm fluorescence, higher = more signal.
The subject of test [12] is Fibrinogen (Alexa647-labelled). The test is described as follows: Alexa647-fibrinogen binding to printed small molecules – biochemical, small-molecule microarray, 635/667 nm fluorescence, artefact control for SMM control-protein annotation, profiling panel (AID 1131).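 Further: z-score merges 667 nm fluorescence with per-spot signal-to-noise over triplicate slides.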 To be noted: fibrinogen-A647 binding fluorescence, higher = more signal.
Test [13] addresses Follistatin (Homo sapiens) (UniProt P19883). The test is described as follows: FST protein binding to printed compounds – biochemical, small-molecule microarray, 635/667 nm fluorescence, primary screen (AID 1132). To be noted: 635 nm fluorescence, higher = more signal.
Test [14] concerns the target Fibroblast growth factor 2 (Homo sapiens) (UniProt P09038). The test is described as follows: basic fibroblast growth factor binding to printed compounds – biochemical, small-molecule microarray, 635/667 nm fluorescence, primary screen (AID 1133). The following applies: FGF2, fluorescence 635/667, higher = more signal.
Test [15] in a line: JC-1 mitochondrial potential readout, lung cancer cells – cell-based, A549, JC-1 fluorescence, basal, 24 h, 100 nL, profiling panel (AID 1138).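 Further: A549 lung adenocarcinoma cells under basal conditions with no added stimulus; test concentration not given here.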 To be noted: higher = more signal.
A further test has as its system Lefty1. The test is described as follows: Lefty1 protein binding to printed compounds – biochemical, small-molecule microarray, 635/667 nm fluorescence, primary screen (AID 1139). The following applies: fluorescence 635/667, higher = more signal.
Test [16] has as its system wheat germ agglutinin (Triticum aestivum), Alexa647-labelled. The test is described as follows: Alexa647-WGA lectin binding to printed small molecules – biochemical, small-molecule microarray, 635/667 nm fluorescence, artefact control for SMM control-protein annotation, profiling panel (AID 1140).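 Further: score merges 667 nm feature emission with signal to noise over triplicate slides.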 The following applies: WGA-A647 binding, 635 nm fluorescence, higher = more signal.

Test [17] addresses Luciferin 4-monooxygenase (Photinus pyralis) (UniProt P08659). The test is described as follows: inhibition of purified Photinus pyralis luciferase – biochemical, luminescence, purified enzyme, 2006 set, primary screen (AID 1141).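 Further: cell-free assay with purified firefly luciferase at 100 ng per well in PBS; test concentration not given here.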 To be noted: purified firefly luciferase, SteadyGlo luminescence, 30 min; higher = more signal, called active from +8 up or from −8 down.

Active and inactive are the calls of the source.

Concanavalin-A (Canavalia ensiformis), sequence (P02866 whole entry, looked up): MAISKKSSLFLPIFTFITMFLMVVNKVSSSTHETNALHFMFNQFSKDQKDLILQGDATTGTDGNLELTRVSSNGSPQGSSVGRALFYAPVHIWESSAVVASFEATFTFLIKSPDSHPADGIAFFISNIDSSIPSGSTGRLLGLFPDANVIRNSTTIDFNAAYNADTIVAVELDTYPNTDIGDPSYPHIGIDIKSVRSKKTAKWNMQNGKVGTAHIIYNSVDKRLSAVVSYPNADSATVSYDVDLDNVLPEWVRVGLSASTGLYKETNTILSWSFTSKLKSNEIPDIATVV
Luciferin 4-monooxygenase (Photinus pyralis), sequence (P08659 whole entry, looked up): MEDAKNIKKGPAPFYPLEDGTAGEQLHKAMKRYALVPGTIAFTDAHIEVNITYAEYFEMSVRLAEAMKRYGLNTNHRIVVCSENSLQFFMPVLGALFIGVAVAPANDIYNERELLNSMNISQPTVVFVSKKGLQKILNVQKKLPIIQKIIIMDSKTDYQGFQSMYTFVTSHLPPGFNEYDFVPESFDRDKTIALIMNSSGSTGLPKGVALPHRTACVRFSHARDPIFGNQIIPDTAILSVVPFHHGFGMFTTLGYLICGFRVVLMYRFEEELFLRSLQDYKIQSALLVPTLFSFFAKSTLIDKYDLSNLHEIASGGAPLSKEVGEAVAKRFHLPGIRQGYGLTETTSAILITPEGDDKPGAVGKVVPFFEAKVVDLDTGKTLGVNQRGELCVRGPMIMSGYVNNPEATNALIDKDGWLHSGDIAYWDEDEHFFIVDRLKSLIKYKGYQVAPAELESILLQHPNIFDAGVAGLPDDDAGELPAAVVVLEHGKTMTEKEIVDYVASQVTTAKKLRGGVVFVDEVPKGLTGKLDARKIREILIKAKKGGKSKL
Albumin (Bos taurus), sequence (P02769 whole entry, looked up): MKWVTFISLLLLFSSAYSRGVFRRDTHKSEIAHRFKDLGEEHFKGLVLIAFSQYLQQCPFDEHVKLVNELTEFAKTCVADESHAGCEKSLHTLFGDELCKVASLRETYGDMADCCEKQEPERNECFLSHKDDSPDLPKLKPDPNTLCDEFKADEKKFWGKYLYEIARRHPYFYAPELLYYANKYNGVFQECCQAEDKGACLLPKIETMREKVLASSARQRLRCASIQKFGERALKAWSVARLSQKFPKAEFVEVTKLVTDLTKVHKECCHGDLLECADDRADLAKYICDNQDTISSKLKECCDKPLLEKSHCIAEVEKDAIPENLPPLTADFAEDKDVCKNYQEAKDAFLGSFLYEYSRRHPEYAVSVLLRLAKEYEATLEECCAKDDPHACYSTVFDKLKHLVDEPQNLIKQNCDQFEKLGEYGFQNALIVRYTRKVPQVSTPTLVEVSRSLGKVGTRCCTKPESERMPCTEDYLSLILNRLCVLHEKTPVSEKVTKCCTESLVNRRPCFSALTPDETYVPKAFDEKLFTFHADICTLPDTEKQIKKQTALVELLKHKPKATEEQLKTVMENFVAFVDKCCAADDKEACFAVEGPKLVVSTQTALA
Focal adhesion kinase 1 (Homo sapiens), sequence (Q05397 whole entry, looked up): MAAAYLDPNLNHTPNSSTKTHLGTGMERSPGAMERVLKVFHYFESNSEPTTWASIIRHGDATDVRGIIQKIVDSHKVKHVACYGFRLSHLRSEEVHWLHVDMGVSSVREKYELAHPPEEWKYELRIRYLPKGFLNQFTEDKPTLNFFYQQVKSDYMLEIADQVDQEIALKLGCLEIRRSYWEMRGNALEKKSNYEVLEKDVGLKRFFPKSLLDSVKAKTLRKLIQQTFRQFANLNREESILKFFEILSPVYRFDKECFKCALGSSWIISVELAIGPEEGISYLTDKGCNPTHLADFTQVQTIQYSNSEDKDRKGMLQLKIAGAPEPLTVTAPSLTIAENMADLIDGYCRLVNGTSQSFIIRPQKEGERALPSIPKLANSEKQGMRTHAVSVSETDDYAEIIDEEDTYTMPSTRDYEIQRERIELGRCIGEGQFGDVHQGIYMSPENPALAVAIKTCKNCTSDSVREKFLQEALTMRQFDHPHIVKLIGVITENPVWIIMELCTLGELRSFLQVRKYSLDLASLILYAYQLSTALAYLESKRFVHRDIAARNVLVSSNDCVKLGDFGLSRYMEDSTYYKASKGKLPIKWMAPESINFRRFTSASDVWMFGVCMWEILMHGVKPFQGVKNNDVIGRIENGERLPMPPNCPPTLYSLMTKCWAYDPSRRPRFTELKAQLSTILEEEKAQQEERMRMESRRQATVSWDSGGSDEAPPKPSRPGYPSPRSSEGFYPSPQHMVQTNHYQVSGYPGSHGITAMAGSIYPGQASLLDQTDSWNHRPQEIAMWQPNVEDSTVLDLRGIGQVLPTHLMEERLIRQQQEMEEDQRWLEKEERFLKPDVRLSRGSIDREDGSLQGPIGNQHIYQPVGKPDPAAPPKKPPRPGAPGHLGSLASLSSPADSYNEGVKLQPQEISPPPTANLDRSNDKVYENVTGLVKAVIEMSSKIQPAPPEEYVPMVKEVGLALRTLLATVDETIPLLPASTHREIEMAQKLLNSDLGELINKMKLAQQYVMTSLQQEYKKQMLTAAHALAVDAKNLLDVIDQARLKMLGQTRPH
Fibroblast growth factor 2 (Homo sapiens), sequence (P09038 whole entry, looked up): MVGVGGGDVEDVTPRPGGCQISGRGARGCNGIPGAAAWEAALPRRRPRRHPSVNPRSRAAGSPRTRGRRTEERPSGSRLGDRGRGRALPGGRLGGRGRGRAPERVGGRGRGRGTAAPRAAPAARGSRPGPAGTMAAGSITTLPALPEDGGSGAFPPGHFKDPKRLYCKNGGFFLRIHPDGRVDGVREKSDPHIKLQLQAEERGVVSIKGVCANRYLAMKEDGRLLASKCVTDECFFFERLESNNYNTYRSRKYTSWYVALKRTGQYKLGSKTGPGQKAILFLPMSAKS
Follistatin (Homo sapiens), sequence (P19883 whole entry, looked up): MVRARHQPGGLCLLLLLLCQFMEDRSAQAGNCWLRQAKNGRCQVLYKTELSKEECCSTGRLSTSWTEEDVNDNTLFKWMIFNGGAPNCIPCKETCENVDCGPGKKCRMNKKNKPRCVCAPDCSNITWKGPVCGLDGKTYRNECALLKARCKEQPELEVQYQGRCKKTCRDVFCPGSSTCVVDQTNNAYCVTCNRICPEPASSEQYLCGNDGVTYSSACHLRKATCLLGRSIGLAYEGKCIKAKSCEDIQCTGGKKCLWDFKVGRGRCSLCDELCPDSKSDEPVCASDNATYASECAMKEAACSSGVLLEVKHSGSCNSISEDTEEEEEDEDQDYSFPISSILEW

`COc1ccc([Si](C)(C)[C@@H]2[C@@H](CC(=O)N3CCC[C@H]3CO)O[C@]3(C(=O)N(Cc4ccc(N5CCC5=O)cc4)c4ccccc43)[C@H]2C)cc1`: the composite z-score with Albumin (Bos taurus) is -0.82; in test [2], 0.0026; in test [3] it was -0.0624; in [4], 0.415; in [5], 1.05; in [6], -0.31. Also, the composite z-score in the test with Sam68 (KHDRBS1) is 1.31; in [7], 0.183; in [8] it was 1.08; in test [9] it was 2.01; in [10], 1.13; in test [11], 0.983. The composite z-score in test [12] was 0.406; in test [13], 0.712; in test [14], 0.589; in the test on Lefty1 it was 1.04; in [16] it was 0.0389. Moreover, in test [1], the composite Z-score is 0.566 (inactive). Besides, the figures for the z-score in test [15] and in test [17] were 1.55 and -1.45 (inactive), respectively.
For the molecule `CC(C)C[C@@H]1NC(=O)[C@H]2C[C@@H](C(=O)NCCCC[N+](C)(C)C)[C@@H](c3cccc(OCCO)c3)N2C1=O`, the composite z-score was 0.252 with Albumin (Bos taurus); 0.217 in test [2]; -0.19 in test [3]; 0.475 in test [4]; 1.89 in test [5]; 0.987 in [6]. For the same molecule, the composite z-score in the test on Sam68 (KHDRBS1) is 0.848; in test [7] it was 0.938; in test [8], 0.476; in test [9] it was 3.29; in test [10] it was -0.146; in [11] it was -0.153. The composite z-score in test [12] is -0.236; in test [13] it was 1.25; in test [14] it was 1.61; in the test with Lefty1, 1.39; in test [16], -0.102. The composite Z-score in [1] is 0.331 (inactive). The z-score was 1.31 in test [15] and -1.97 (inactive) in test [17].
For the molecule `COc1c(C)cc(-c2cc3c(c(CCc4ccccc4)n2)[Si](C(C)C)(C(C)C)OC3)cc1C`, the composite z-score was -0.296 in the test with Albumin (Bos taurus); 0.0179 in test [2]; 0.0049 in [3]; 0.2 in [4]; 0.614 in [5]; 0.427 in test [6]. In addition, the composite z-score in the test on Sam68 (KHDRBS1) is 1.07; in test [7], 0.0922; in test [8], -0.17; in [9], -0.611; in test [10], 0.654; in test [11], 0.158. Further, the composite z-score is -0.074 in [12]; 0.483 in test [13]; 0.0057 in test [14]; 0.251 in the test with Lefty1; -0.442 in [16]. Besides, the composite Z-score in [1] is 0.0537 (inactive). The z-score in test [15] was 2.24; in [17], -0.374 (inactive).
As to `C=C(/C(=C/C[C@H](OC(C)=O)c1cccc(OCCO)c1)c1cc(C(=O)OC)ccc1OC)C(C)C`, the composite z-score in the test with Albumin (Bos taurus) was 0.103; in [2], -0.0918; in [3], -0.126; in test [4], 0.38; in test [5], 0.866; in test [6] it was 0.172. For the same molecule, the composite z-score is 0.177 with Sam68 (KHDRBS1); -0.767 in test [7]; -0.319 in test [8]; -0.604 in [9]; -0.389 in [10]; 0.445 in test [11]. For the same molecule, the composite z-score in test [12] is -0.624; in [13], -0.288; in test [14], -0.0132; with Lefty1, -0.0603; in test [16], -0.907. Moreover, in test [1], the composite Z-score is 0.307 (inactive). Besides, the z-score in test [15] was 3.18; in test [17], -1.84 (inactive).
Turning to `O=C1c2ccccc2[C@](Cc2ccccc2I)(C(=O)O)[C@H](c2ccc(CO)cc2)N1Cc1ccccc1Cl`, the composite z-score in the test with Albumin (Bos taurus) was 0.953; in [2] it was -0.014; in test [3], -0.0633; in [4], 0.608; in test [5], 2.24; in [6], 1.07. Also, the composite z-score was 1.3 in the test on Sam68 (KHDRBS1); -0.912 in test [7]; 0.944 in [8]; 1.99 in test [9]; 1.19 in test [10]; 1.04 in [11]. In addition, the composite z-score in [12] was -0.113; in test [13], 0.0645; in test [14], -0.354; in the test on Lefty1 it was 0.0911; in test [16], 0.507. Also, the composite Z-score in test [1] is 1.61 (inactive). For the same molecule, the z-score was 0.712 in test [15] and -1.28 (inactive) in test [17].

The values are drawn from PubChem BioAssay.
